# Measurements: ChEMBL document CHEMBL3988442, “University of Dundee, Small-Polar-MMV Screening Library” (2021)
# Among all 48,000 compounds or so, about 13,000 (27%) showed an effect of 50% or more. The list shows a part of the results.
# Tested on: Wolbachia pipientis
# Assay: Anti-Wolbachia Cell-Based Screen
# Type: functional
# Parameters: scale not given: in the data most compounds retested in dose-response had high values
# Conditions: 5 µM
row,Structure (SMILES),Percent Effect [%]
1,CC(=O)N1CCC(CN2CCN(Cc3nccn3C)C(C)C2)CC1 (stereo not given),-3.409
2,CC(C(=O)N1CCCN(c2ccc(C#N)cc2)CC1)n1ccnc1 (stereo not given),-8.735
3,CC(=O)N(Cc1ncc(C)o1)C1CCN(Cc2ccccc2F)C1 (stereo not given),139.2
4,Cc1cc(C)n(CCN2CCOC(CNc3cccnn3)C2)n1 (stereo not given),103.1
5,Cn1ccc2c(C(=O)N3CCC(C(N)=O)CC3)cccc21,2.253
6,COc1ccc(S(=O)(=O)NC(=O)C(C)OC)c(OC)c1 (stereo not given),36.91
7,O=C(CN1CCN(CCO)CC1)NC(C1CC1)C1CC1,-6.092
8,O=S(=O)(NCCC(O)c1cccs1)c1c(F)cccc1F (stereo not given),0.3394
9,Cc1cc(C(=O)N2CCN(c3nc4c(C(C)C)cccc4s3)CC2)on1,114.6
10,CC(Nc1cccc(CN2CCOC2=O)c1)C(=O)NC(N)=O (stereo not given),6.904
11,CC(C)C(C(=O)N1CCCN(Cc2cnn(C)c2)CC1)n1cncn1 (stereo not given),-6.037
12,COCCN1CCN(Cc2c(C)noc2C)Cc2cccnc21.O=C(O)C(F)(F)F.O=C(O)C(F)(F)F,-0.8432
13,CN(CC(=O)N1CCCCC1c1nccs1)C1CC1 (stereo not given),114.2
14,CCC(Nc1nc(CCN)nc2ccccc12)c1cccs1 (stereo not given),21.59
15,Cc1nc(C2CCCN(S(C)(=O)=O)C2)sc1Br (stereo not given),114.6
16,Cc1cnc(N2C[C@@H]3[C@@H](C2)OCC(=O)N3C)nc1,-11.2
17,CN1C[C@@H]2CC[C@H](C1)N(Cc1ccccc1OCCN1CCOCC1)C2,-8.693
18,CCN1CCC(CC(=O)N(C)CC(=O)c2ccc(O)cc2)CC1,-2.698
19,COCCO[C@H]1CCN(C(=O)c2ccno2)[C@H]1Cc1ccncc1.O=C(O)C(F)(F)F,-8.897
20,COCC1CCCCN1C(=O)c1cc(-c2cccc(OC)c2)n[nH]1 (stereo not given),-6.685
21,Cc1nnc(NCc2ccc(SC(F)F)cc2)o1,-21.33
22,Cc1ncccc1CNCC1CCN(CC(O)c2ccccc2)CC1 (stereo not given),6.479
23,N#CCCN(CC1CCOC1)Cn1ccc(-c2ccsc2)n1 (stereo not given),-9.852
24,COCCN(CCOC)C(=O)c1ccc(Cn2nc(C)cc2C)cc1,-2.502

row,Structure (SMILES),Percent Effect [%]
1,O=C(NC[C@H]1OC[C@@H](NC2CCOCC2)[C@@H]1O)Nc1ccccc1,14.81
2,O=C(NCCN1CCCc2ccccc21)c1scnc1Cl,4.891
3,CC(=O)OCC1CCCCN1C(=O)c1ccc(Cn2ccnc2)o1 (stereo not given),0.6554
4,COC(=O)C(C)(C)NC(=O)c1scnc1Cl,4.833
5,Cc1nc(CN2CCCC(N(C)CCc3ccncc3)C2)no1 (stereo not given),-4.077
6,CCc1nc(N2CCN(Cc3ncccc3C)CC2)c2cnn(C)c2n1,1.339
7,CCCN1CC2(CCN(C)CC2)CC1C(=O)NCCn1cccn1 (stereo not given),6.399
8,Cc1csc2cc(C(=O)NC3CCCC3)cnc12,127
9,COc1ccc2c(c1)OCC(Cc1cc(C(=O)N3CCCC3)ccn1)C2 (stereo not given),87.9
10,Cc1nnc(CN2CCCC2c2ccc(Cl)c(Cl)c2)o1 (stereo not given),-0.8555
11,CC(C)c1noc(CCCC(=O)NCCOc2ccccc2)n1,-1.504
12,O=C(Cc1ccccc1Cl)N1CCCC(n2cncn2)C1 (stereo not given),-8.361
13,CC(O)CN1CCN(Cc2nnc(C3CC3)o2)CC1 (stereo not given),3.93
14,O=C(NC1CC1)C1CCc2nnc(C3CC3)n21 (stereo not given),105.6
15,Cc1ncc2c(n1)CN(CC(=O)N1CCc3sccc3C1)CC2,-8.865
16,CC(C)(C)C(=O)CN1CCc2ccccc2NCCC1=O,91.03
17,Cc1c(C2CCCN(C(=O)c3ccn(C)n3)C2)n2c(nc1=O)CCC2 (stereo not given),88.69
18,CC(=O)N[C@@H]1C[C@H](Cc2ccccc2)O[C@H](c2ccc(C(=O)O)cc2)C1,-2.466
19,CC(C)(C)OC(=O)Cn1cccc(S(=O)(=O)N2CCCCCC2)c1=O,-1.938
20,Cn1nc(C(=O)NC2CCCCC2)cc1NC(=O)C1CC1,0.3949
21,COCCCC(=O)Nc1[nH]nc(-c2ccncc2)c1C,2.915
22,CN1CCCC(CCC(=O)N2CCc3onc(C(=O)N(C)C)c3C2)C1 (stereo not given),14.32
23,COCCC1(CO)CCCN(Cc2ccc(C(F)(F)F)cc2)C1 (stereo not given),-12.26
24,Cn1ccc2ccc(C(=O)N3CCC[C@H]3C(=O)N3CCOCC3)cc21,12.68

row,Structure (SMILES),Percent Effect [%]
1,CNC(=O)C1CCCCN1C(=O)c1csc(-c2ccc(C)cc2)n1 (stereo not given),-3.515
2,Cc1ccc(CN(Cc2ccccn2)C2CC(C)(C)NC(C)(C)C2)s1.O=C(O)CC(O)(CC(=O)O)C(=O)O,-1.083
3,CN1CCN(C(=O)CCc2cccnc2)c2ccc(F)cc21,-6.701
4,COc1ccc(F)cc1Cn1nc(C(N)=O)ccc1=O,1.725
5,COc1ccccc1CN1C(=O)O[C@@H]2CN(c3ccccn3)C[C@@H]21,2.644
6,COc1ccc(C2CCCN2Cc2ccc(S(=O)(=O)N(C)C)o2)cc1 (stereo not given),151.6
7,COc1cc(C(=O)NCCc2ccc(Cl)cc2)on1,-4.303
8,CCN1CC2(CCN(C(=O)N(C)C)CC2)COc2ccccc2S1(=O)=O,88.03
9,CC(NCCCc1cnn(C)c1)c1ccc(Cl)s1 (stereo not given),3.726
10,CN1CCN(c2ccc(NS(=O)(=O)c3ccc(Br)s3)cc2C(=O)O)CC1,107.3
11,COCCC1(CO)CCCN(C(=O)c2cc(C#N)c(=O)[nH]c2C)C1 (stereo not given),6.218
12,CC(C)c1cc(CN(C)C(=O)CN2CCCCC2=O)no1,112.2
13,COCCC(=O)N1CCN(CC2CC2)c2nc(C)ccc2C1.O=C(O)C(F)(F)F,-15.14
14,COC(=O)c1ccc(N2CCN(C(=O)c3ccn(C)c(=O)c3)CC2)cc1,7.353
15,CCc1nc(CN2CCCC(NCCn3cncn3)C2)no1 (stereo not given),25.84
16,Fc1ccc(CN2CCCC3(CCN(Cc4ncc[nH]4)C3)C2)cc1F (stereo not given),2.586
17,Cc1cc(C(=O)N2CCC(Nc3cccnn3)CC2)no1,29.64
18,Cn1ccnc1CN(Cc1ccccn1)Cc1ccccc1Cl.O=C(O)CC(O)(CC(=O)O)C(=O)O,93.9
19,NC(=O)c1cnc(NC2CCC(c3ccccc3)CC2)c(Cl)c1 (stereo not given),-13.17
20,Cc1ccc(S(=O)(=O)N(C)CC(N)=O)c(Cl)c1,2.18
21,COc1ccc(OC)c(C(=O)Nc2cccnc2-n2cncn2)c1,13.43
22,O=C(Nc1ccc2c(c1)OCO2)N1CCCC1c1ccco1 (stereo not given),-0.7591
